{"source": "PubChem BioAssay AID1159580", "about": "(chemical genetic matrix, 2015)", "test": "chemical genetic growth profiling, strain panel (AID 1159580);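 further: tested at 20 µM; growth read once vehicle control cultures reached saturation at 30 °C; 1 = growth at the plate median or of vehicle wells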", "details": "growth OD", "note": "Among all 5,500 compounds or so, about 2,000 (36%) were called active. Roughly 18% stayed inconclusive and do not appear here. Some of the results follow. Values without a mark were called inactive. No stated cut-off is given here; in the data, active means normalized growth mostly below about 0.91 (no sharp cut-off); inconclusive means no clear call, values can overlap the other calls; inactive means mostly above about 0.92."}
{"smiles": "C1N2CN3CN1CN(C2)C3", "values": [{"measurement": "normalized growth", "setting": "S. cerevisiae deletion strains, locus YJR075W, strain HOC1, stronger effect = lower value", "result": 0.986}, {"measurement": "normalized growth", "setting": "S. cerevisiae deletion strains, locus YKL009W, strain mrt4, stronger effect = lower value", "result": "0.834 (active)"}, {"measurement": "normalized growth", "setting": "S. cerevisiae deletion strains, locus YKL068W, stronger effect = lower value", "result": 0.976}, {"measurement": "normalized growth", "setting": "S. cerevisiae deletion strains, locus YKL085W, strain MDH1 (second series), stronger effect = lower value", "result": 0.987}, {"measurement": "normalized growth", "setting": "S. cerevisiae deletion strains, locus YKL085W, strain MDH1, stronger effect = lower value", "result": 0.987}, {"measurement": "normalized growth", "setting": "S. cerevisiae deletion strains, locus YKL160W, strain elf1, stronger effect = lower value", "result": 0.973}, {"measurement": "normalized growth", "setting": "S. cerevisiae deletion strains, locus YKL190W, strain CNB1, stronger effect = lower value", "result": 0.98}, {"measurement": "normalized growth", "setting": "S. cerevisiae deletion strains, locus YKR001C, strain vps1, stronger effect = lower value", "result": 0.965}, {"measurement": "normalized growth", "setting": "S. cerevisiae deletion strains, locus YKR026C, strain gcn3, stronger effect = lower value", "result": 0.997}, {"measurement": "normalized growth", "setting": "S. cerevisiae deletion strains, locus YKR091W, strain srl3, stronger effect = lower value", "result": 0.985}, {"measurement": "normalized growth", "setting": "S. cerevisiae deletion strains, locus YLL001W, strain dnm1, stronger effect = lower value", "result": 0.93}, {"measurement": "normalized growth", "setting": "S. cerevisiae deletion strains, locus YLL026W, stronger effect = lower value", "result": 0.993}, {"measurement": "normalized growth", "setting": "S. cerevisiae deletion strains, locus YLL041C, strain sdh2, stronger effect = lower value", "result": 0.983}, {"measurement": "normalized growth", "setting": "S. cerevisiae deletion strains, locus YLR027C, strain aat2, stronger effect = lower value", "result": 0.996}, {"measurement": "normalized growth", "setting": "S. cerevisiae deletion strains, locus YLR039C, strain RIC1, stronger effect = lower value", "result": 0.899}, {"measurement": "normalized growth", "setting": "S. cerevisiae deletion strains, locus YLR058C, strain SHM2, stronger effect = lower value", "result": 0.976}, {"measurement": "normalized growth", "setting": "S. cerevisiae deletion strains, locus YLR102C, strain apc9, stronger effect = lower value", "result": 0.968}, {"measurement": "normalized growth", "setting": "S. cerevisiae deletion strains, locus YLR113W, strain HOG1, stronger effect = lower value", "result": 0.906}, {"measurement": "normalized growth", "setting": "S. cerevisiae deletion strains, locus YLR221C, strain rsa3, stronger effect = lower value", "result": 0.965}, {"measurement": "normalized growth", "setting": "S. cerevisiae deletion strains, locus YLR258W, strain gsy2, stronger effect = lower value", "result": 0.994}, {"measurement": "normalized growth", "setting": "S. cerevisiae deletion strains, locus YLR262C, strain YPT6 (second series), stronger effect = lower value", "result": 0.959}, {"measurement": "normalized growth", "setting": "S. cerevisiae deletion strains, locus YLR262C, strain YPT6, stronger effect = lower value", "result": 0.889}, {"measurement": "normalized growth", "setting": "S. cerevisiae deletion strains, locus YLR268W, strain sec22, stronger effect = lower value", "result": 0.957}, {"measurement": "normalized growth", "setting": "S. cerevisiae deletion strains, locus YLR320W, strain mms22, stronger effect = lower value", "result": 0.961}, {"measurement": "normalized growth", "setting": "S. cerevisiae deletion strains, locus YLR330W, strain CHS5, stronger effect = lower value", "result": 0.985}, {"measurement": "normalized growth", "setting": "S. cerevisiae deletion strains, locus YLR342W, strain FKS1 (second series), stronger effect = lower value", "result": 0.991}, {"measurement": "normalized growth", "setting": "S. cerevisiae deletion strains, locus YLR342W, strain FKS1, stronger effect = lower value", "result": 0.982}, {"measurement": "normalized growth", "setting": "S. cerevisiae deletion strains, locus YLR357W, strain rsc2, stronger effect = lower value", "result": 0.971}, {"measurement": "normalized growth", "setting": "S. cerevisiae deletion strains, locus YLR370C, strain arc18, stronger effect = lower value", "result": 0.988}, {"measurement": "normalized growth", "setting": "S. cerevisiae deletion strains, locus YLR371W, strain rom2, stronger effect = lower value", "result": 0.98}, {"measurement": "normalized growth", "setting": "S. cerevisiae deletion strains, locus YLR384C, strain iki3, stronger effect = lower value", "result": 0.989}, {"measurement": "normalized growth", "setting": "S. cerevisiae deletion strains, locus YLR418C, strain cdc73, stronger effect = lower value", "result": 0.934}, {"measurement": "normalized growth", "setting": "S. cerevisiae deletion strains, locus YML016C, strain PPZ1, stronger effect = lower value", "result": 0.983}, {"measurement": "normalized growth", "setting": "S. cerevisiae deletion strains, locus YML032C, strain rad52, stronger effect = lower value", "result": 0.932}, {"measurement": "normalized growth", "setting": "S. cerevisiae deletion strains, locus YML120C, strain ndi1, stronger effect = lower value", "result": 0.967}, {"measurement": "normalized growth", "setting": "S. cerevisiae deletion strains, locus YML124C, strain tub3, stronger effect = lower value", "result": 0.982}, {"measurement": "normalized growth", "setting": "S. cerevisiae deletion strains, locus YMR058W, strain fet3, stronger effect = lower value", "result": 0.998}, {"measurement": "normalized growth", "setting": "S. cerevisiae deletion strains, locus YMR078C, strain ctf18, stronger effect = lower value", "result": 0.947}, {"measurement": "normalized growth", "setting": "S. cerevisiae deletion strains, locus YMR125W, strain sto1, stronger effect = lower value", "result": 0.975}, {"measurement": "normalized growth", "setting": "S. cerevisiae deletion strains, locus YMR129W, stronger effect = lower value", "result": 0.992}, {"measurement": "normalized growth", "setting": "S. cerevisiae deletion strains, locus YMR205C, strain PFK2, stronger effect = lower value", "result": 0.959}, {"measurement": "normalized growth", "setting": "S. cerevisiae deletion strains, locus YMR223W, strain ubp8, stronger effect = lower value", "result": 0.966}, {"measurement": "normalized growth", "setting": "S. cerevisiae deletion strains, locus YMR231W, strain pep5, stronger effect = lower value", "result": 0.992}, {"measurement": "normalized growth", "setting": "S. cerevisiae deletion strains, locus YMR263W, strain SAP30, stronger effect = lower value", "result": 0.97}, {"measurement": "normalized growth", "setting": "S. cerevisiae deletion strains, locus YMR307W, strain GAS1, stronger effect = lower value", "result": 0.994}, {"measurement": "normalized growth", "setting": "S. cerevisiae deletion strains, locus YNL067W, strain RPL9B, stronger effect = lower value", "result": 0.966}, {"measurement": "normalized growth", "setting": "S. cerevisiae deletion strains, locus YNL071W, strain lat1, stronger effect = lower value", "result": 0.973}, {"measurement": "normalized growth", "setting": "S. cerevisiae deletion strains, locus YNL128W, strain TEP1, stronger effect = lower value", "result": 0.981}, {"measurement": "normalized growth", "setting": "S. cerevisiae deletion strains, locus YNL153C, strain GIM3, stronger effect = lower value", "result": 0.968}, {"measurement": "normalized growth", "setting": "S. cerevisiae deletion strains, locus YNL183C, strain NPR1, stronger effect = lower value", "result": 0.972}, {"measurement": "normalized growth", "setting": "S. cerevisiae deletion strains, locus YNL209W, strain ssb2, stronger effect = lower value", "result": 0.986}, {"measurement": "normalized growth", "setting": "S. cerevisiae deletion strains, locus YNL233W, strain BNI4, stronger effect = lower value", "result": 0.99}, {"measurement": "normalized growth", "setting": "S. cerevisiae deletion strains, locus YNL248C, strain rpa49, stronger effect = lower value", "result": 0.982}, {"measurement": "normalized growth", "setting": "S. cerevisiae deletion strains, locus YNL250W, strain rad50, stronger effect = lower value", "result": "0.834 (active)"}, {"measurement": "normalized growth", "setting": "S. cerevisiae deletion strains, locus YNL271C, strain bni1, stronger effect = lower value", "result": 0.959}, {"measurement": "normalized growth", "setting": "S. cerevisiae deletion strains, locus YNL298W, strain CLA4, stronger effect = lower value", "result": 0.923}, {"measurement": "normalized growth", "setting": "S. cerevisiae deletion strains, locus YNL307C, strain MCK1, stronger effect = lower value", "result": 0.989}, {"measurement": "normalized growth", "setting": "S. cerevisiae deletion strains, locus YNL322C, strain KRE1 (second series), stronger effect = lower value", "result": 0.983}, {"measurement": "normalized growth", "setting": "S. cerevisiae deletion strains, locus YNL322C, strain KRE1, stronger effect = lower value", "result": 0.982}, {"measurement": "normalized growth", "setting": "S. cerevisiae deletion strains, locus YNR049C, strain mso1, stronger effect = lower value", "result": 0.994}, {"measurement": "normalized growth", "setting": "S. cerevisiae deletion strains, locus YNR052C, strain pop2, stronger effect = lower value", "result": 0.956}, {"measurement": "normalized growth", "setting": "S. cerevisiae deletion strains, locus YOL006C, strain TOP1, stronger effect = lower value", "result": 0.931}, {"measurement": "normalized growth", "setting": "S. cerevisiae deletion strains, locus YOL012C, strain htz1", "result": 1.62}, {"measurement": "normalized growth", "setting": "S. cerevisiae deletion strains, locus YOL147C, strain pex11, stronger effect = lower value", "result": 0.98}, {"measurement": "normalized growth", "setting": "S. cerevisiae deletion strains, locus YOR001W, strain rrp6, stronger effect = lower value", "result": 1.01}, {"measurement": "normalized growth", "setting": "S. cerevisiae deletion strains, locus YOR061W, strain CKA2, stronger effect = lower value", "result": 0.957}, {"measurement": "normalized growth", "setting": "S. cerevisiae deletion strains, locus YOR069W, strain VPS5, stronger effect = lower value", "result": 0.998}, {"measurement": "normalized growth", "setting": "S. cerevisiae deletion strains, locus YOR070C, strain gyp1, stronger effect = lower value", "result": 0.992}, {"measurement": "normalized growth", "setting": "S. cerevisiae deletion strains, locus YOR080W, strain dia2, stronger effect = lower value", "result": 0.994}, {"measurement": "normalized growth", "setting": "S. cerevisiae deletion strains, locus YOR083W, strain WHI5, stronger effect = lower value", "result": 0.961}, {"measurement": "normalized growth", "setting": "S. cerevisiae deletion strains, locus YOR106W, strain vam3, stronger effect = lower value", "result": 0.986}, {"measurement": "normalized growth", "setting": "S. cerevisiae deletion strains, locus YOR136W, strain idh2, stronger effect = lower value", "result": 0.989}, {"measurement": "normalized growth", "setting": "S. cerevisiae deletion strains, locus YOR144C, strain elg1, stronger effect = lower value", "result": 0.984}, {"measurement": "normalized growth", "setting": "S. cerevisiae deletion strains, locus YOR184W, strain ser1, stronger effect = lower value", "result": 1.02}, {"measurement": "normalized growth", "setting": "S. cerevisiae deletion strains, locus YOR231W, strain MKK1, stronger effect = lower value", "result": "0.794 (active)"}, {"measurement": "normalized growth", "setting": "S. cerevisiae deletion strains, locus YOR265W, strain rbl2, stronger effect = lower value", "result": 0.993}, {"measurement": "normalized growth", "setting": "S. cerevisiae deletion strains, locus YOR270C, strain vph1, stronger effect = lower value", "result": 0.958}, {"measurement": "normalized growth", "setting": "S. cerevisiae deletion strains, locus YOR290C, strain snf2, stronger effect = lower value", "result": 0.914}, {"measurement": "normalized growth", "setting": "S. cerevisiae deletion strains, locus YOR316C, strain cot1, stronger effect = lower value", "result": 0.968}, {"measurement": "normalized growth", "setting": "S. cerevisiae deletion strains, locus YPL051W, strain arl3, stronger effect = lower value", "result": 0.984}, {"measurement": "normalized growth", "setting": "S. cerevisiae deletion strains, locus YPL055C, strain LGE1, stronger effect = lower value", "result": 0.977}, {"measurement": "normalized growth", "setting": "S. cerevisiae deletion strains, locus YPL078C, strain atp4, stronger effect = lower value", "result": 0.965}, {"measurement": "normalized growth", "setting": "S. cerevisiae deletion strains, locus YPL106C, strain sse1, stronger effect = lower value", "result": 0.967}, {"measurement": "normalized growth", "setting": "S. cerevisiae deletion strains, locus YPL240C, strain hsp82, stronger effect = lower value", "result": 0.993}, {"measurement": "normalized growth", "setting": "S. cerevisiae deletion strains, locus YPL241C, strain CIN2, stronger effect = lower value", "result": "1.08 [resistant] (active)"}, {"measurement": "normalized growth", "setting": "S. cerevisiae deletion strains, locus YPL256C, strain CLN2, stronger effect = lower value", "result": 0.948}, {"measurement": "normalized growth", "setting": "S. cerevisiae deletion strains, locus YPR119W, strain clb2, stronger effect = lower value", "result": 0.983}, {"measurement": "normalized growth", "setting": "S. cerevisiae deletion strains, locus YPR141C, strain kar3, stronger effect = lower value", "result": 0.95}, {"measurement": "normalized growth", "setting": "S. cerevisiae deletion strains, locus YPR163C, strain tif3, stronger effect = lower value", "result": 0.984}, {"measurement": "normalized growth", "setting": "S. cerevisiae deletion strains, locus YPR167C, strain met16, stronger effect = lower value", "result": 0.978}, {"measurement": "normalized growth", "setting": "S. cerevisiae deletion strains, strain wtn01, stronger effect = lower value", "result": 0.959}, {"measurement": "normalized growth", "setting": "S. cerevisiae strains, strain wild type, stronger effect = lower value", "result": 0.989}]}
